# Measurements taken from the supplement of paper PMC6555819.
# Tests used:
# Assay in all cases: PBM binding z-score (relative to random genomic background probes); higher = stronger binding; sequences stand for … in GC…GCGATTGACAGCGTAGAATGAAGG
# [1] = test system: PPARg:RXRa DBDmut IVT, anti-RXR (DBD mutation: RXRa K156A/R161A, NR concentration 270 nM, RXRa partner concentration 90 nM)
# Outline: (§1)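 On custom Agilent 4×180K arrays, double-stranded probes with 34-nt variable regions carried direct-repeat seeds, single-nucleotide variants, half-site ablations or random human genomic background. Ligand-free nuclear receptor dimers were applied for 1 h, and binding was read with antibodies against each partner (one per run). Binding z-scores come from regression-normalized fluorescence, with the random background probes as reference.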
# [2] = test system: PPARg:RXRa IVT, anti-PPARg (NR concentration 270 nM, RXRa partner concentration 90 nM)
# Outline: as §1
# [3] = test system: PPARg DBDmut:RXRa IVT, anti-PPARg (DBD mutation: PPARg1 K132A/R137A, NR concentration 270 nM, RXRa partner concentration 90 nM)
# Outline: as §1
# [4] = test system: PPARg DBDmut IVT, anti-PPARg (DBD mutation: PPARg1 K132A/R137A, NR concentration 270 nM)
# Outline: as §1
# [5] = test system: PPARg homodimer (NR concentration 180 nM)
# Outline: as §1
# [6] = test system: PXR:RXRa (NR concentration 270 nM, RXRa partner concentration 90 nM)
# Outline: as §1
# [7] = test system: PXR homodimer (NR concentration 270 nM)
# Outline: as §1
# [8] = test system: RARa:RXR (NR concentration 270 nM, RXRa partner concentration 90 nM)
# Outline: as §1
# [9] = test system: RARa homodimer (NR concentration 270 nM)
# Outline: as §1
# [10] = test system: RARb:RXRa (NR concentration 270 nM, RXRa partner concentration 90 nM)
# Outline: as §1
Sequence,PBM binding z-score [1],PBM binding z-score [2],PBM binding z-score [3],PBM binding z-score [4],PBM binding z-score [5],PBM binding z-score [6],PBM binding z-score [7],PBM binding z-score [8],PBM binding z-score [9],PBM binding z-score [10]
CCTTACGGGTCACGAGGTTATCGCACGACGAGCG,4.34,5.24,1.36,0.803,3.23,4.75,0.615,6.45,0.798,4.5
ATCTCTAGGTCACCAAGTTCAGTGAATGCCGAAC,7.23,7.06,2.4,2.04,3.74,5.68,11.1,3.92,2.64,4.82
GCAGTCAGGTGAAACGCAGGTAACTCAGGGTGGC,1.84,0.996,-0.763,-0.908,-0.83,-0.443,-0.701,0.159,-1.13,1.03
TAGCCTAGGTCATGCGGGCCAGTTTAGTGTCGGC,2.01,2.55,-0.215,-0.754,0.303,1.59,-0.464,2.22,-0.83,3.45
ATCACTAGGTAAAAGTTCAGTGAATCCCGAGGAT,3.38,4.52,1.04,1.36,1.02,2.08,1.55,1.9,1.02,2.49
TCGAGTAGTTTACCAATGGGGCATTCAGCTTTCT,0.933,-0.146,-0.382,0.0492,-0.418,-0.0619,-0.235,0.338,-0.982,0.0508
ATCTCTAGGTAACAGGTTCAGTGAAAGAGAGGAC,3.85,3.15,1.83,1.35,1.4,0.871,1.43,0.854,0.973,0.893
CGTCCAAGGTCAGCAGGTCAGGGAAAGCGACGTG,3.07,3.53,-0.625,-0.856,4.09,3.83,0.492,5.33,1.3,5.27
GCTCAGAGGACAAGGTCAGAGCTTTGTCCGTAGA,0.92,0.924,-1.05,-1.28,0.348,1.74,-0.21,2.17,-0.133,3.78
GCGACTGGGGCATCAGCAGGTTACCAGAACTTAA,3.48,3.19,-0.703,-1.1,0.612,-0.0392,-0.687,0.483,-0.801,0.987
CTACCAATGTGAACAAGGTCGTTGATTACTATTC,0.604,0.639,0.446,0.752,0.968,1.99,1.41,1.89,1.01,0.831
TCATATAGGCAAAGGTGAAAGTCGAACGATATGA,2.2,2.33,0.797,0.292,0.811,1.04,0.14,2.02,0.326,1.74
CCAGACAGGTGAGATGGTAACTCAGCCTCGATTA,0.95,0.00345,-0.391,-0.721,0.16,-0.343,0.189,-0.347,0.738,0.229
CCGACTGGGGCAGGAAGGTTACCATACCATCCGG,1.39,2.05,-0.739,-1.79,0.462,-0.00877,-0.202,0.286,-0.388,0.913
CCTAGTTCGTCAGGAGGTCACACACCGGATATGA,1.04,2.38,0.424,0.947,5.39,5.2,2.66,5.34,2.32,3.76
CCTCGGAGGACAACAAGAGGTCAGAGCTGCCAGA,-0.155,0.669,-1.24,-1.03,1.86,3.04,0.241,3.4,0.861,3.18
CCTACTAGGCCAAAAAGGTCATTGATGCCGATAA,5.03,4.58,-0.262,-0.187,2.71,4.88,5.01,5,1.4,4.09
CAAACTAGGTCATGAGGTCAAAGTCCGCTTCCCG,8.1,8.5,2.32,1.99,5.08,5.91,4.28,6.92,2.05,5.03
TGTCATAGTTCAAAGGTAACGTAAGTATCCACAC,-0.243,3.05,1.21,1.83,1.56,3.52,1.08,4.52,1.31,3.46
CGAACGAGGGCATGAGTTGGTAGCAAATGCCGAT,2.72,1.66,0.738,-0.612,-0.306,0.171,-0.43,0.384,-0.55,1.81
ATGCCAAGGTGATCGTGAGGTCGTTGATACTAAC,0.413,1.05,0.0542,-0.951,0.442,2.75,1.03,2.28,-0.38,1.32
ATACCAAGGCGATCGTGAGGTCGTTGATACTAAC,-0.138,-0.0368,-0.877,-0.313,-0.138,1.3,0.728,1.12,0.128,0.341
GCTGCTAGGTCAATTGATGGTCAGCTAAAGCTCG,4.15,3.1,-0.948,0.185,0.889,0.861,-0.942,1.75,-0.705,3.59
TCGAGTAGGTTACCAAGGGGGCATTCAGCTTTCT,3.32,4.07,4.92,5.1,1.17,2.98,0.477,2.6,-0.167,1.98
ACTTACGGGTCAACGAGTTTATAGCACGCGTATA,3.67,3.98,1.94,1.27,1.4,5.9,9.25,4.24,0.513,4.14
